# According to PubChem BioAssay AID624291 (National Center for Advancing Translational Sciences (NCATS), 2012):
# About 220 (0.063%) of roughly 350,000 compounds were called active. Not shown: some 4% with an inconclusive outcome. The sample holds actives, similar compounds and a random draw of the others, so the mix is not that of the screen. Values without a mark were called inactive. Calls follow the shape of the dose curve; as a rule, active = well fitted activation curve with a large enough effect; inconclusive = small, poorly fitted or top-dose-only effect; inactive = no such curve, though single readings can be large or run the other way.
# Test: qHTS for Activators of Integrin-Mediated Alleviation for Muscular Dystrophy; also: nearly all actives have a fitted effect of over 60% in size;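 as to activation: 100% = response of the positive control SU9516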
# Conditions: alpha7betagal myoblasts, beta-gal FDG fluorescence, 48 h; series mostly up to 38.3 µM; activation: at the top concentration
# In short: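 alpha7betagal+/- myoblasts (passage 13, 250/well) treated 48 h at 37C with compounds at 1:260 dilution of DMSO stock. Lysed, then beta-galactosidase activity read as FDG fluorescence (ex 480/em 540) after 30 min, with pre-read for autofluorescence.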
# Potency is read from the fitted curve at half-maximal effect.
SMILES,activation,Potency
c1ccc2c(c1)nnn2-c1ccncc1,0.175%,–
COc1ccc(S(=O)(=O)N2CCC(C(=O)NCCC(=O)Nc3ccccc3OC)CC2)cc1,-6.92%,–
CCc1nnc(NC(=O)[C@@H](NC(=O)c2cccc(C)c2)C(C)C)s1,-7.54%,–
COCOCCn1cc(CN2CCS(=O)(=O)N(Cc3ccc(-c4ccccc4)cc3)C(CC(C)C)C2=O)nn1 (stereo not drawn),-33.9%,–
C[C@H]1CN([C@@H](C)CO)C(=O)CCCn2nncc2CO[C@@H]1CN(C)S(=O)(=O)c1cccc(C#N)c1,13.4%,–
O=C(Nc1cc(F)ccc1F)c1ccc2c(=O)n3c(nc2c1)CCC3,21.5%,–
CCc1nnc(NC(=O)c2ccco2)s1,-11.4%,–
CCC(Oc1ccccc1)C(=O)OCC(=O)Nc1c(C)nn(-c2ccccc2)c1C (stereo not drawn),-14.5%,–
CCOC(=O)c1cnn2c(SC)ncnc12,-0.493%,–
CCCc1ccc(S(=O)(=O)N2CCN(C(=O)c3cc(C)on3)CC2)cc1,-5.39%,–
CCOc1cc(/C=N/NC(=O)c2ccncc2)cc(Br)c1O,4.83%,–
OCC1OC(n2cnc3c(N4CCCC4)ncnc32)C(O)C1O (stereo not drawn),28%,–
CCN(CC)C(=O)C1=C(C)N(Cc2ccc(C(C)(C)C)cc2)C(=O)C(CC(=O)NCc2cccc3ccccc23)C1 (stereo not drawn),4.29%,–
O=C(C[C@H]1C[C@@H]2c3cc(NC(=O)C4CCC4)ccc3O[C@@H]2[C@H](CO)O1)NC1CCCCC1,-20.1%,–
CCOC(=O)C1CCN(C(=O)c2ccc3c(=O)n4nc(Nc5ccccc5CC)sc4nc3c2)CC1,-27.7%,–
COc1ccc(NC(=O)c2cc(=O)[nH]c3ccccc23)cc1S(=O)(=O)N1CCOCC1,-4.2%,–
O=C(CSc1ncn[nH]1)Nc1nc2c(F)c(F)c(F)cc2s1,17.7%,–
Nc1cc(=O)c2[nH]cnc2[nH]1,9.52%,–
C[C@@H]1CN([C@@H](C)CO)C(=O)CCCn2nncc2CO[C@H]1CN(C)Cc1ccc(C(F)(F)F)cc1,-6.93%,–
C#Cc1cc(N2CCN(C(=O)c3ccoc3)CC2)n2nc(-c3cccc(Cl)c3)cc2n1,-66.7%,–

SMILES,activation,Potency
COc1cc(C(=O)OCCCN2CCOCC2)cc(OC)c1OC,-16.1%,–
O[C@@H]1C[C@H](c2ccccc2)N(Cc2cccs2)C[C@H]1n1cc(C2CC2)nn1,8.05%,–
O=C(NN=Cc1ccc2c(c1)CCC2)c1ccccc1O,-8.45%,–
N#CCCN(C(=O)Nc1ccc(Cl)c(Cl)c1)C1CCCCC1,27.3%,–
Cc1ccc(CN(C)C[C@@H]2OCc3cnnn3CCCC(=O)N([C@@H](C)CO)C[C@H]2C)cc1,10.6%,–
Cc1ccc(S(=O)(=O)N2C[C@H]3n4c(=O)ccc(=O)n4C[C@H](OC(=O)NC4CCCC4)[C@@]3(O)C2)cc1,2.66%,–
COc1ccc(-c2ccc(CN3C(CC(C)C)C(=O)N(Cc4cn(CC5CCCCC5)nn4)CCS3(=O)=O)cc2)cc1 (stereo not drawn),-40.1%,–
CCN(CC)C(=O)C1=C(C)N(Cc2ccc(OC)cc2)C(=O)C(CC(=O)NCc2ccco2)C1 (stereo not drawn),12.9%,–
CCc1ccccc1NC(=O)CN1CCN(C(=O)c2cc(C3CC3)nn2-c2ccccc2)CC1,2.65%,–
COc1ccc(NC(=O)N(C)C[C@H]2Oc3ncc(C#C[C@@H](C)O)cc3C(=O)N([C@H](C)CO)C[C@H]2C)cc1,0%,–
CC1=C(C(=O)Nc2cccc(C(=O)NCC(C)c3ccccc3)c2)SCCO1 (stereo not drawn),1.28%,–
O=C(NCCS(=O)(=O)N1CCN(c2ccccc2)CC1)c1cc(=O)c2ccccc2o1,6.87%,–
O=S(=O)(c1cccc(C(F)(F)F)c1)N1c2ccccc2-n2cccc2C1c1cccnc1 (stereo not drawn),-33.7%,–
O=C(Nc1ccc2c(c1)[C@@H]1C[C@@H](CC(=O)N3CCCCC3)O[C@@H](CO)[C@@H]1O2)NC1CCCCC1,-1.68%,–
Cc1ccc(CCNC(=O)CN2C(=O)CSc3ccc(S(=O)(=O)N4CCOCC4)cc32)cc1,-2.83%,–
CSc1ncnc2c1ncn2CCCNCc1ccco1,-0.506%,–
CNC(=O)C[C@H]1C(=O)N(c2ccc(OC)cc2)C[C@@H]1Cc1ccccc1,25.2%,–
Cc1ccn2c(-c3csc(Nc4ccc(C(=O)O)cc4)n3)c(C)nc2c1,-1.17%,–
Cc1cccc(C(=O)N[C@H](C(=O)NCc2cccs2)C(C)C)c1,2.9%,–
Cc1ccccc1C#CC1=CC(=O)CC(C)(C)C1,-16.2%,–

SMILES,activation,Potency
CC1(C2CC2)NC(=O)N(CC(=O)N2CCN(c3ccccc3F)CC2)C1=O (stereo not drawn),15.2%,–
CC(OC(=O)c1cccc(S(=O)(=O)N2CCOCC2)c1)C(=O)NCC1CCCCC1 (stereo not drawn),-9.35%,–
O=C(CCc1ccc(O)cc1)NN=Cc1cc(Br)ccc1O,-56%,–
CC(=O)Nc1ccc(NC(=O)[C@@H](NC(=O)c2cccc(C)c2)C(C)C)cc1,–,5.62 µM (active)
COc1ccc(-c2c(C#N)cnc(C)c2C)c(O)c1OC,4.61%,–
COc1ccc(OC)c(NC(=O)C2CCCN2S(=O)(=O)c2ccc3c(c2)CC(C)N3C(C)=O)c1 (stereo not drawn),5.18%,–
CC(=O)c1ccccc1NC(=O)COC(=O)C1COc2ccccc2O1 (stereo not drawn),2.31%,–
O=C1c2ccccc2-c2ccccc2NC1O (stereo not drawn),-4.86%,–
C[C@@H]1CCCCO[C@H](CN(C)Cc2ccccc2)[C@@H](C)CN([C@H](C)CO)C(=O)c2cc(NS(=O)(=O)c3ccc(Cl)cc3)ccc2O1,0%,–
CC1(C)OC(=O)C2=C(CC(c3ccccc3)OC2CCc2ccccc2)O1 (stereo not drawn),-10.7%,–
COc1ccc(-c2ccc3[nH]c4c(c3c2)CCN2C[C@H]3[C@H](C)ON(C)[C@H]3C[C@@H]42)cc1,-35.2%,–
CC(=NNC(N)=O)C1CC2CCC1CC2 (stereo not drawn),20.4%,–
COc1cccc(NC(=O)N(C)C[C@@H]2Oc3ncc(Br)cc3C(=O)N([C@@H](C)CO)C[C@H]2C)c1,-11.6%,–
O=C(O)C1=C(C(=O)O)C2CCC1C2,12.3%,–
Cc1ccc(-c2ccc(CN3C(C(C)C)C(=O)N(Cc4cn(CCC5OCCCO5)nn4)CCS3(=O)=O)cc2)cc1 (stereo not drawn),18.3%,–
O=C(NCCOc1ccccc1)N1[C@H]2CC[C@@H]1C=C(c1ccc(F)cc1OCc1ccccc1)C2,-42.9%,–
C[C@@H]1CN([C@H](C)CO)S(=O)(=O)c2ccc(C#CC3CCCCC3)cc2O[C@H]1CN(C)C(=O)Cc1ccncc1,-44.2%,–
CCCCN(C(C)=O)c1ccc2c(c1)C1CC2CCN1Cc1ccccc1 (stereo not drawn),-16.5%,–
